# Autofluor counter: flagged as autofluorescent in microsphere protease counterscreen; compound autofluorescence counterscreen, microsphere flow cytometry; hits give high values; fluorescence intensity (no concentration beside the values); hit rate 3.1% among 360,000; AID 624483; in the data active = fluorescence intensity above about 16000; inconclusive = no clear call, values can overlap the other calls
# 3CLpro inhibitor: SARS-CoV 3CLpro protease inhibitors, primary screen, biochemical, quenched FRET; Replicase polyprotein 1ab (Severe acute respiratory syndrome coronavirus), P0C6X7; recombinant SARS-CoV 3CLpro, quenched FRET peptide cleavage; inhibition, % at 6 µM; hit rate 0.14% among 290,000; in the data active = inhibition above about 12%
# Anthrax LF inh2: Bacillus anthracis LF protease inhibitors, primary screen, biochemical, multiplex microsphere, MLPCN library | inhibition, % at 10 µM | Lethal factor (Bacillus anthracis), P15917 | multiplex microsphere protease cleavage assay | hit rate 0.12% among 360,000; also: plate controls were buffer without enzyme for full effect and enzyme alone for no effect
# BoNT-F LC inh: BoNT/F light chain protease inhibitors, primary screen, biochemical, flow cytometry, MLPCN library; Botulinum neurotoxin type F light chain protease (Clostridium botulinum); Multiplex microsphere protease cleavage assay; hit rate 0.22% among 360,000; inhibition, % at 10 µM; in the data active = inhibition above about 35%, passing the limit was not always enough; inconclusive = no clear call, values can overlap the other calls; also: plate controls were buffer without enzyme for full effect and enzyme alone for no effect
# BoNT A protease: BoNT/A light chain protease inhibitors, primary screen, biochemical, flow cytometry, MLPCN library; inhibition, % at 10 µM; multiplex microsphere protease substrate cleavage; Botulinum neurotoxin type A light chain protease (Clostridium botulinum A str. ATCC 3502); hit rate 0.17% among 360,000; also: plate controls were buffer without enzyme for full effect and enzyme alone for no effect
# BJeLR lethal: MLPCN primary cell-based screen for lethality selective to Ras in HRASV12 cells | hit rate 0.17% among 300,000 | inhibition, % (no concentration beside the values) | AID 1554, 2009 | BJeLR (HRASV12) viability, CellTiter-Glo ATP luminescence, 48 h; in the data active = inhibition above about 50%; inconclusive = no clear call, values can overlap the other calls
# * = called active by the depositor; ? = inconclusive; . = not tested or not shown; ! = not active in a repeat. Most compounds without a hit are left out; they make up all but 3.6% or so of the library. Rule as the data show it, unless noted: active = inhibition above about 30%; inconclusive = no clear call, values can overlap the other calls; inactive = below that.
SMILES,Autofluor counter,3CLpro inhibitor,Anthrax LF inh2,BoNT-F LC inh,BoNT A protease,BJeLR lethal
C/C(Cl)=C\Cn1c(NCCc2ccccc2)nc2c1c(=O)n(C)c(=O)n2C,6537,-2.1,-0.1,35.6*,?,23.8
O=C(Nc1ccccc1-c1nnc(SCc2ccc(Cl)cc2)o1)c1ccccc1,22262*,-3.9,-3.2,-0.6,1.4,0.2
CC1CCCN(C(=O)Cn2c(-c3nonc3N)nc3ccccc32)C1 (stereo unspecified),18146*,3.3,1.5,13.7,8.5,-3.0
Cc1ccc(N/C=C/C(=O)c2sc(-c3ccccc3)nc2C)cc1,2766,5.9,22.9,25.5,32.2*,-6.8
CCCn1c2ccccc2c2nnc(SCC(=O)OC)nc21,20508*,-1.8,-5.4,6.3,4.7,-2.4
N#CC(C#N)=C1C=C2C=C(N3CCCCC3)CCC2CC1 (stereo unspecified),.,-81.6,.,.,.,.
CC(C)CCNC(=O)c1ccc(CS(=O)(=O)Cc2ccccc2F)o1,4666,-3.6,2.5,-8.1,-1.4,1.0
O=C(Nc1cccc(C(F)(F)F)c1)c1ccc(Cn2cc(Br)cn2)o1,17799*,4.4,-11.3,5.3,4.7,-1.8
COc1ccc(NC(=O)CC2C(=O)N(CCc3ccccc3)C(=S)N2Cc2cccnc2)cc1 (stereo unspecified),20810*,4.6,-0.1,-5.8,-3.3,1.2
CCN(CC)CCNC(=O)C(C)c1nn(CC)c(=O)c2ccccc12 (stereo unspecified),22461*,-3.4,0.2,0.8,1.0,-12.5
COc1ccc2nc(NC(=O)C3CC(=O)N(c4ccccc4)C3)sc2c1 (stereo unspecified),3885,1.1,0.2,-28.6,-2.3,-0.9
O=C(CCSCc1ccccc1Cl)N1CCN(c2cccc(Cl)c2)CC1,22753*,5.1,-7.4,0.4,-0.3,-15.2
CCOc1ccc(C(=O)OCC(=O)Nc2nc(OC)cc(OC)n2)cc1OCC,23423*,3.0,-2.5,-2.0,?,-4.1
Cc1ccc(C2/C(=C(/O)c3ccccc3)C(=O)C(=O)N2CCN2CCOCC2)o1 (stereo unspecified),20379*,-3.2,-1.7,0.6,0.6,-0.5
CCN(CC)C(=O)CSc1nc2ncccc2[nH]1,24215*,-0.3,-0.2,-4.0,?,8.6
CCCn1nnc(NCc2ccc(OCc3cccs3)c(OC)c2)n1,17112*,-0.7,-2.3,-2.3,-0.8,-10.2
COCCCNC(=O)Cc1c(C)c2c(cc(C)c3c(C(C)(C)C)coc32)oc1=O,3863,-0.2,3.8,-18.6,2.2,65.6*
COc1ccc(CC(=O)Nc2sccc2C#N)cc1S(=O)(=O)N1CCOCC1,5612,.,-2.5,-0.4,2.4,-5.5
O=C(O)c1ccc(/C=N/N2CCN(Cc3cccc4ccccc34)CC2)cc1,5030,-0.7,2.4,-5.4,-1.9,-1.6
O=c1cccc2n1CC1CC2CN(Cc2cccc(Cl)c2Cl)C1 (stereo unspecified),20838*,-0.3,0.4,-1.0,-0.3,-4.1
COc1cc(C(c2c(C)[nH][nH]c2=O)c2c(C)[nH][nH]c2=O)ccc1OCc1ccc([N+](=O)[O-])cc1,21766*,-1.0,0.8,-1.3,2.9,-5.6
COc1ccccc1N1CCN(C(=O)c2ccc3c(=O)n(Cc4ccc5c(c4)OCO5)c(=O)[nH]c3c2)CC1,4165,4.1,-4.2,-0.6,0.0,2.6
c1ccc2[nH]c(-c3ccnc4ccccc34)nc2c1,17421*!,-3.4,-0.4,-5.0,0.0,-3.4
C=C(C)C1CC=C(C)/C(=N/NC(=O)c2ccc(NC(=O)CC)cc2)C1 (stereo unspecified),17225*,-1.2,-0.5,-8.0,?,-7.1
CCCOc1ccc(C(=O)NC(=S)Nc2nc(C)c(C(=O)N(C)C)s2)cc1,18538*,3.0,-21.1,15.1,11.0,3.5
SMILES,Autofluor counter,3CLpro inhibitor,Anthrax LF inh2,BoNT-F LC inh,BoNT A protease,BJeLR lethal
Fc1ccc(Oc2cnc3ccccc3n2)cc1,2246,2.1,1.5,0.2,0.2,1.8
CNC[C@H]1Oc2ccc(NC(=O)C3CCCCC3)cc2CC(=O)N([C@H](C)CO)C[C@@H]1C,2913,.,-1.5,6.9,0.2,.
CCOc1ccccc1-n1c(SCC(=O)NC)nnc1-c1ccco1,17639*,-2.8,-6.3,-9.6,-5.6,7.0
Cc1ccc2[nH]c(O)c(N=NC(=O)C3CC3c3ccccc3)c2c1Br (stereo unspecified),2108,-1.2,-1.0,-2.1,0.0,-3.6
COc1ccc(NC2c3ncccc3C(=O)N2Cc2ccccc2)c(OC)c1 (stereo unspecified),8556,-0.3,-7.5,-48.6,-2.4,-2.8
CC(C)(C)C(=O)N1CCC(O)(CS(=O)(=O)c2ccc(Cl)c(Cl)c2)CC1,4348,-1.6,-1.6,-1.3,-1.9,7.7
O=C(COC(=O)c1cccc(OC(F)F)c1)Nc1cc(S(=O)(=O)N2CCCC2)ccc1Cl,3539,.,-3.7,0.5,0.4,.
O=C(Nc1cccc(NC(=O)c2ccc(-c3ccc(Br)cc3)o2)c1)c1ccco1,9123,-0.9,-15.5,-4.1,-0.9,-3.5
COc1ncnc2c1ncn2CCCN1CCN(Cc2ccc(C)cc2)CC1,2965,.,1.3,-5.4,-0.4,.
CC(C)C1=C2OC(N)=C(C#N)C(C#N)=C2C(C)CC1 (stereo unspecified),22045*,-6.8,0.0,-7.2,-4.6,-11.3
O=S(=O)(NN1CCOCC1)c1cc(Cl)cc(Cl)c1O,5335,3.6,-2.3,2.6,3.3,0.2
COc1cc2c(cc1NC(=O)C(C)N1CCN(S(=O)(=O)c3ccccc3[N+](=O)[O-])CC1)oc1ccccc12 (stereo unspecified),16091,-0.1,-0.3,2.7,1.4,-10.2
CN(C)C(=O)CCC(=O)N1CCCC(C(=O)c2ccc(C(F)(F)F)cc2)C1 (stereo unspecified),3969,-3.3,-5.1,-25.6,-2.1,-13.4
CC(=O)Cc1ccccc1OCC(=O)O,16749*,2.4,-2.7,-3.0,-0.9,-13.9
Cc1cccc(-n2nc3c(c2NC(=O)c2ccco2)CS(=O)C3)c1C (stereo unspecified),3823,-2.6,0.2,3.0,0.0,-8.9
CC(C)Cc1ccc(C(=O)Nc2ccc(Cc3ccncc3)cc2)o1,3659,0.9,-4.4,-26.2,-3.8,3.8
CCOc1ccc(OCC)c(S(=O)(=O)N2CCCCC2C)c1 (stereo unspecified),16721*,-1.2,-0.5,-1.7,0.0,-6.0
CCC1CCCCN1C/C=C/c1ccccc1[N+](=O)[O-] (stereo unspecified),20733*,1.9,1.6,8.1,6.7,-3.5
Cc1c(C(=O)O)oc2c1C(O)CC(C)(C)C2 (stereo unspecified),16667*!,2.1,-1.9,-2.2,-1.0,0.5
O=C(CCCC(=O)OCC(=O)c1ccc(Cl)cc1Cl)Nc1cc(C(F)(F)F)ccc1Cl,2656,-1.5,-1.0,4.1,0.8,4.0
